ABHD5-PLIN5 inh = ABHD5-PLIN5 protein interaction inhibition | Q00G26+Q8WTS1 | Split G. princeps luciferase complementation, luminescence, 4 h | inhibition, % at 4 µM | 0.78% of 360,000 active | AID 602281;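 active = inhibition above the mean inhibition across every tested compound plus 3 SD, cut at about 22% in these data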
Target sequence (Q00G26 whole entry, looked up): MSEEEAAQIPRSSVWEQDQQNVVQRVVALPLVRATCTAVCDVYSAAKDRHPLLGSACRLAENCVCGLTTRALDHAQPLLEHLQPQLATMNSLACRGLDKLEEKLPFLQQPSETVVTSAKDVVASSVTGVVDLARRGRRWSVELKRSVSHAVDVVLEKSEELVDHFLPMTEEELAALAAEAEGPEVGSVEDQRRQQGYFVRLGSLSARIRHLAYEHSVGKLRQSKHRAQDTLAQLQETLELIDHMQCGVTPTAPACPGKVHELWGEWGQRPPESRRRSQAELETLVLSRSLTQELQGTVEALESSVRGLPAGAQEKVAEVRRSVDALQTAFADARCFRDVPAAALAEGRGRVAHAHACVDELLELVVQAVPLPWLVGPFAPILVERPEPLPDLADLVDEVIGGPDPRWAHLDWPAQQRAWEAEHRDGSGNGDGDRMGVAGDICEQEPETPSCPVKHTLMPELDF
Target sequence (Q8WTS1 whole entry, looked up): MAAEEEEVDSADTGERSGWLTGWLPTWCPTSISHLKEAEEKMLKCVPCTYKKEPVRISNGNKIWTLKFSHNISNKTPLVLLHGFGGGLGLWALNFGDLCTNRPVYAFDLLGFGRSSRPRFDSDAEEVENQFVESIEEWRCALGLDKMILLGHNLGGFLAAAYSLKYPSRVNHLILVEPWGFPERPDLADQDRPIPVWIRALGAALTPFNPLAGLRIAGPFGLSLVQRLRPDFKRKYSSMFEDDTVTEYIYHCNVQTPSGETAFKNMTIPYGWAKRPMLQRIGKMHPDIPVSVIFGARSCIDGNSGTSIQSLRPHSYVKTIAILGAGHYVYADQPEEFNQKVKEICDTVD
KKLEB cytotox = counter-screen for CF NF-kB inhibitors: cytotoxicity; KKLEB CF airway cells viability, ATPlite luminescence, overnight; active compounds read low; cells stimulated with P. aeruginosa culture filtrate; activity change (cytotoxicity), % at 5 µM; 0.36% of 360,000 active; AID 602141;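 active = corrected activity change at or below -50% at 5 µM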
HIF-2a inh = blocks HIF-2a reporter activity | inhibition, % at 18.8 µM | 786-0 RCC cells HIF-2a reporter, luciferase luminescence, overnight | 0.72% of 360,000 active;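 active = inhibition of the luminescence signal of 40% or more relative to plate controls, in a single-dose primary screen at 18.75 µM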
CF NFkB inh = cystic fibrosis NF-kB activation inhibition; KKLEB NF-kB-GFP reporter, PAF-induced, GFP fluorescence overnight; inhibition, % at 5 µM; 0.86% of 360,000 active; AID 588850;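 active = at least 50% inhibition at 5 µM, scaled per plate between neutral and stimulator controls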;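 also: PAF is a Pseudomonas aeruginosa culture filtrate used as stimulus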
TRPM1 prom inh = reduces MITF-dependent TRPM1 promoter luciferase signal | SK-MEL-5 TRPM1 promoter luciferase, 24 h | inhibition, % at 12.5 µM | 0.83% of 330,000 active;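 active = mean inhibition across replicates of 60% or more, whatever share of single replicates reaches that level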
Peg3 promoter = Peg3 promoter activity inhibition. AID 588405. 1.7% of 360,000 active. inhibition, % at 20 µM. HeLa PEG-Prom luciferase reporter, luminescence, overnight;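 active = inhibition of at least 50% at 20 µM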
CF NFkB inh conf = CF NF-kB inhibition confirmation, single concentration; 64% of 1,300 active; inhibition, % at 5 µM; KKLEB CF airway cells, PAF-induced NF-kB-GFP fluorescence, overnight; shares compounds with CF NFkB inh; in the data active = inhibition above about 40%;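 also: stimulus PAF is a Pseudomonas aeruginosa filtrate and not platelet activating factor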
Each line names hits and unclear results; the compound was inactive in the other large screens (follow-up assays come after a bar, where shown); ! = not active in a repeat. Sampled rows, rich in hits. Any-hit rate of the full collection: about 3%.

CN(C)C=Nc1c(C(=O)c2ccccc2)sc2nccc(N(C)C)c12	CF NFkB inh 53 | CF NFkB inh conf 57
COCCCNC(=O)c1cc(C)nn1-c1ccccc1	none
C=CCn1c(Oc2ccccc2F)nc2c1c(=O)n(C)c(=O)n2C	CF NFkB inh 57.2 | CF NFkB inh conf 63.7
COc1ccc(C)cc1N(C(=O)c1snc(C(N)=O)c1N)C(C(=O)NC1CCCCC1)c1ccc(C)o1 (stereo not given)	none
CC1(c2ccc(Cl)cc2)NC(=O)N(CC(=O)N2CCN(C(=O)c3cccs3)CC2)C1=O (stereo not given)	none (no result: TRPM1 prom inh)
CCCS(=O)(=O)NC(=O)C1(C)CCCN(C(=O)c2ccc(OC)cc2OC)C1 (stereo not given)	none (no result: TRPM1 prom inh)
COc1ccc(NC(=O)c2cccc(N3C(=O)c4cccc([N+](=O)[O-])c4C3=O)c2)cc1	none
Cc1c(C(=O)NCc2ccc3c(c2)OCCO3)sc(=O)n1Cc1cccc(C(F)(F)F)c1	none (no result: TRPM1 prom inh)
CNC[C@H](NC[C@@H](NCCCc1ccccc1)c1ccccc1)[C@H](C)O	none
COc1cccc(NC(=O)Nc2nnc(CC(=O)Nc3ccccc3)s2)c1	CF NFkB inh 57 | CF NFkB inh conf 72
COc1ccc(S(=O)(=O)N(C)C[C@H]2Oc3ccc(NC(=O)Nc4ccc(C(F)(F)F)cc4)cc3C(=O)N([C@H](C)CO)C[C@@H]2C)cc1	none
CC1CCc2c(sc3ncnc(N4CCOCC4)c23)C1 (stereo not given)	CF NFkB inh 66 | CF NFkB inh conf 63
CC1(C)OC2CC3C4CCC5=CC(=O)C=CC5(C)C4(F)C(O)CC3(C)C2(C(=O)CO)O1 (stereo not given)	CF NFkB inh 67 (no result: TRPM1 prom inh) | CF NFkB inh conf inactive
COc1cc(C(=O)NCCCC2CCCC2)ccc1OC1CCN(C(C)=O)CC1	none
CCN(C(=O)COC(=O)CSc1ccc(F)cc1)c1c(N)n(Cc2ccccc2)c(=O)[nH]c1=O	none
COc1cccc(C(C)(O)c2nc(-c3ccc(F)c(Cl)c3)cs2)c1 (stereo not given)	none (no result: TRPM1 prom inh)
COc1cccc(NC(=O)C2(C)CCN2Cc2ccc(-c3ccccc3)o2)c1 (stereo not given)	none (no result: TRPM1 prom inh)
O=C1NC(=S)SC1=Cc1ccccc1Cl	none
CCN1CCN(Cc2ccc(NC(=O)c3ccc(C)c(NC(=O)N4CCNC4=O)c3)cc2C(F)(F)F)CC1	CF NFkB inh 50 | CF NFkB inh conf 60
O=C(NN1CC(C(=O)OCc2ccc(Br)cc2)CC1=O)c1ccccc1 (stereo not given)	none
COc1ccccc1-n1c(-c2ccccc2)c[nH]c1=S	none
Cc1cc2c(c(=O)n1Cc1cccnc1)C(Cc1ccccc1)C(C#N)=C(N)O2 (stereo not given)	CF NFkB inh 58 | CF NFkB inh conf inactive
CS(=O)(=O)Nc1cccc(-c2cc(NC=O)c3ncc(-c4ccc(F)cc4)n3c2)c1	CF NFkB inh 51.5 (no result: TRPM1 prom inh) | CF NFkB inh conf 53.3
N=C1N(c2ccccc2)C(=S)C(=Nc2ccccc2)N1c1ccccc1	CF NFkB inh 67, Peg3 promoter 74 | CF NFkB inh conf 81
Cc1ccccc1-c1ccc(CN2C(C)C(=O)N(Cc3cn(Cc4ccco4)nn3)CCS2(=O)=O)cc1 (stereo not given)	CF NFkB inh 60 (no result: TRPM1 prom inh) | CF NFkB inh conf inactive
COc1ccccc1Cn1c(=O)c2ccccc2n2c(Sc3ncnc4sccc34)nnc12	CF NFkB inh 72.1 | CF NFkB inh conf 48.1
CCCCCc1cc(O)c2c(C)cc(=O)oc2c1	CF NFkB inh 74.5 | CF NFkB inh conf 80.4
COc1ccc(-c2csc3ncnc(NCCO)c23)cc1	CF NFkB inh 76.7 | CF NFkB inh conf 86.2
CC(C)C[C@H]1CNC(=S)N1C[C@H]1CCCN1C[C@H](Cc1ccccc1)N1C[C@H](Cc2ccc(O)cc2)N(CCc2ccccc2)C1=S	CF NFkB inh 65.7 (no result: TRPM1 prom inh) | CF NFkB inh conf inactive
O=S(=O)(c1cccc2cnccc12)N1CCCNCC1	CF NFkB inh 50 | CF NFkB inh conf 58
O=C(NCCCSc1ccccc1)c1cc(Cl)ccc1O	CF NFkB inh 58 | CF NFkB inh conf 76
O=[N+]([O-])c1cccc(/C=N/Nc2nc(NCc3ccccc3)nc(N3CCOCC3)n2)c1O	none
COc1ccc(C2CC(c3ccccc3)=NN2C(=O)COC(=O)c2ccc(S(C)(=O)=O)cc2)cc1 (stereo not given)	CF NFkB inh 54.8 | CF NFkB inh conf 46.0
